# Shown are actives, neighbours in structure and some others; about 2.5% of the full set was active somewhere.
# LGR2 inh = blocks bursicon-induced cAMP signaling via Drosophila LGR2; 380,000 tested, 0.35% active; inhibition, % at 9.99 µM; HEK293 LGR2, CRE-luciferase, bursicon-stimulated, 4 h;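 active means drop in luminescence signal, shown as inhibition above about 50% in the replicate tests, limit read from the data, passing the limit was not always enough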;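 further: agonist challenge used bursicon conditioned medium at about half maximal strength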
# LMP1 NFkB inh = reduces LMP1-driven NF-kappaB luciferase signal. inhibition, % at 12.5 µM. LMP1-induced NF-kappaB luciferase reporter cells, luminescence. AID 504558. 350,000 tested, 0.69% active; in the data active means inhibition above about 41%
# TROY NFkB inh = blocks TROY-dependent signaling in reporter cells; Q293 LMP1-TROYcd NF-kB luciferase reporter, 4 h; inhibition, % at 10 µM; 360,000 tested, 0.98% active; AID 1347056;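 active means compounds whose plate-normalised and pattern-corrected inhibition of the luciferase reporter signal at the single screening dose is 50% or more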
# EWS-Fli block = EWS/Fli transcriptional activity inhibition | A673 NR0B1-luciferase reporter, viability-normalised | inhibition, % at 12.6 µM | 350,000 tested, 0.67% active;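 active means mean inhibition of at least 50% after viability correction, with every replicate also passing that limit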;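 further: firefly luciferase signal divided by Alamar Blue viability fluorescence both relative to DMSO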
# TWEAK Fn14 block = TWEAK-Fn14 signaling inhibition; TWEAK-stimulated Fn14 reporter cells, luciferase luminescence, 8 h; inhibition, % at 10 µM; 360,000 tested, 2% active; in the data active means inhibition above about 50%
# A number is an active result; – = inactive; ? = inconclusive; · = not tested or not shown.
SMILES,LGR2 inh,LMP1 NFkB inh,TROY NFkB inh,EWS-Fli block,TWEAK Fn14 block
Cc1noc(C)c1NC(=O)Nc1ccc2c(c1)CC(=O)N([C@H](C)CO)C[C@H](C)[C@@H](CN(C)S(=O)(=O)c1cn(C)cn1)O2,–,·,·,–,·
C[C@@H]1CN([C@H](C)CO)C(=O)c2cccc(NC(=O)Nc3ccccc3)c2O[C@@H]1CN(C)Cc1ccc(C(=O)Nc2ccccc2N)cc1,–,·,·,–,·
Cc1noc(C)c1COc1cccc(C(=O)NCCc2c[nH]c3ccccc23)c1,–,–,–,54.7,–
CO[C@@H]1CN(C)C(=O)c2ccc(NS(=O)(=O)c3ccc(C)cc3)cc2OC[C@@H](C)N(C(=O)NC(C)C)C[C@@H]1C,–,·,·,–,·
CCN(CC)CCN(Cc1cc2cc(C)cc(C)c2[nH]c1=O)C(=S)NCc1ccco1,–,–,–,–,–
CC(=O)Nc1cccc(NC(=O)CSc2ncc(-c3ccc(Cl)cc3)n2Cc2ccco2)c1,·,–,61.1,·,80.6
COC1=C(C)C(=O)C2=C(C1=O)C1C3CC4=C(C(=O)C(OC)=C(C)C4=O)C(CNC(=O)C(C)=O)N3C(C#N)C(C2)N1C (stereo not given),97,77,63,–,100
C[C@H]1CN([C@@H](C)CO)C(=O)Cc2cc(NC(=O)Nc3ccc(C(F)(F)F)cc3)ccc2O[C@H]1CN(C)S(=O)(=O)c1ccc(F)cc1,–,·,·,54,·
CC(C)C#Cc1ccc2c(c1)O[C@H](CN(C)S(=O)(=O)c1cn(C)cn1)[C@@H](C)CN([C@@H](C)CO)S2(=O)=O,–,·,·,–,·
C[C@@H]1CN([C@H](C)CO)C(=O)c2cc(NS(=O)(=O)c3cccs3)ccc2O[C@H]1CN(C)Cc1ccc2c(c1)OCO2,–,·,·,–,·
COCC(=O)Nc1ccc2c(c1)C(=O)N(C)C[C@H](OC)[C@H](C)CN(C(=O)CC1CC1)[C@@H](C)CO2,–,·,·,–,·
CN1C2CCC1/C(=C\c1ccc(F)cc1)C(=O)/C2=C/c1ccc(F)cc1,–,–,–,·,65
CCOc1ccc(-c2nc(CSCC(=O)N3CCN(c4cccc(OC)c4)CC3)c(C)o2)cc1,–,–,53,88,59
Cc1ccc(OCc2ccc(C(=O)O)o2)cc1C,–,–,–,–,–
CCN(CC)c1ccc(C(=C2C=CC(=[N+](CC)CC)C=C2)c2ccccc2)cc1,105.0,95.0,88.6,–,106.6
O=C(CC(Nc1ccccc1)C(=O)O)c1ccccc1 (stereo not given),·,–,–,·,–
COc1ccc(NC(=O)CCSc2ccc(C)cc2)cc1S(=O)(=O)Nc1ccccc1Cl,–,–,–,–,–
CCCNC(=O)N1CC2(CCN(CC3CCCCC3)CC2)c2c([nH]c3cc(OC)ccc23)[C@@H]1CO,–,·,·,–,·
Oc1ccc(N=Nc2ccc3c(c2)OCCO3)c2cccnc12,–,60,76,–,–
O=C(CNc1cccc2ccccc12)N/N=C/c1ccc([N+](=O)[O-])cc1,–,–,–,–,82
C[C@H](CO)N1C[C@H](C)[C@@H](CN(C)C(=O)Nc2ccc(F)cc2)Oc2ccc(NC(=O)CCC(F)(F)F)cc2CC1=O,–,·,·,–,·
NC(=S)N/N=C/c1ccc(/C=N/NC(N)=S)cc1,–,–,–,–,–
CC(C)CCn1cnc2c(sc3nc4c(cc32)CSC(C)(C)C4)c1=O,–,–,66.9,–,68.2
CCOCCC(=O)Nc1ccc2c(c1)c(=O)n(C)n2C/C=C/c1ccccc1,–,·,–,59.5,–
CCCC(=O)Nc1ccc2c(c1)OC[C@H](C)N(CCC(F)(F)F)C[C@H](C)[C@@H](OC)CN(C)C2=O,–,·,·,–,·
SMILES,LGR2 inh,LMP1 NFkB inh,TROY NFkB inh,EWS-Fli block,TWEAK Fn14 block
CCNC(=O)C[C@H]1CC[C@@H]2[C@@H](COc3ccc(NC(=O)Nc4ccccc4Cl)cc3C(=O)N2C)O1,–,·,·,–,·
N#C[C@H]1[C@@H](c2ccccc2C2=CCCCC2)[C@H](CO)N1S(=O)(=O)c1ccccc1,–,·,·,–,·
O=S(=O)(c1ccc2c(c1)OCCO2)N1CCC(c2nc3ccccc3s2)CC1,–,–,–,–,53
CCNC(=O)C[C@@H]1CC[C@@H]2[C@H](COC[C@@H](O)CN2C(=O)Nc2ccc(C(F)(F)F)cc2)O1,–,·,·,–,·
Cc1nn(-c2ccccc2)c(C)c1NC(=O)COC(=O)c1ccccc1OC(F)F,–,–,51.4,–,–
Cc1c(C(=O)NCc2ccccc2)oc2ccc(S(=O)(=O)N3CCC4(CC3)OCCO4)cc12,·,–,–,·,–
CCC12CC1(C(=O)OC)C(=O)N1CCc3c([nH]c4ccccc34)C12 (stereo not given),·,·,62.0,·,–
COc1ccc(F)cc1-c1cc(C(=O)NCc2cc(C(F)(F)F)cc(C(F)(F)F)c2)[nH]n1,–,·,–,–,–
CCCNC(=O)NC[C@H]1[C@H](c2ccc(C3=CCCC3)cc2)[C@H](CO)N1C(=O)CC,–,·,·,–,·
CCN1[C@H](C(=O)NCC(F)(F)F)[C@@H](CO)[C@@H]2Cn3c(ccc(-c4ccccc4)c3=O)[C@@H]21,–,·,·,–,·
C[C@H]1CN([C@@H](C)CO)C(=O)c2c(c3ccccc3n2C)-c2ccccc2CO[C@@H]1CN(C)CC1CC1,–,·,·,–,·
CCC(CC)C(=O)Nc1ccc(Sc2ccc([N+](=O)[O-])cc2)cc1,–,–,55,–,–
S=C(NCC1CCCO1)N1CCN(c2nc(-c3ccc(Cl)cc3)cs2)CC1 (stereo not given),–,–,–,–,63.9
Cc1ccc(O)c(-c2[nH]ncc2C(=O)c2ccc(Br)cc2)c1,–,–,65,–,–
CC(C)COc1ccc(-c2nn(-c3ccccc3)cc2/C=C2/SC(=S)N(CC(=O)O)C2=O)cc1,–,–,88,–,–
COc1ccc(CCNc2ncnc3sc(C)cc23)cc1OC,–,–,–,–,76
CO[C@H]1CN(C)C(=O)c2cc(NS(C)(=O)=O)ccc2OC[C@@H](C)NC[C@@H]1C,–,·,·,·,·
COc1ccc(OC)c(CNc2ncc(-c3cccc([N+](=O)[O-])c3)n2C)c1,–,–,–,–,–
C[C@@H]1CN([C@H](C)CO)C(=O)c2cccc(NC(=O)Nc3ccc(C(F)(F)F)cc3)c2O[C@@H]1CN(C)S(=O)(=O)c1ccc(F)cc1,–,·,·,–,·
COc1ccc(-c2cnc(NCc3cc4c(cc3[N+](=O)[O-])OCO4)n2C)cc1,–,66,–,·,–
COc1cc(NC(=O)c2cccc3c(-c4cccnc4)coc23)cc(OC)c1OC,86,·,68,–,80
OC[C@@H]1CN(Cc2ccc(-c3ccccc3)cc2)C[C@H](n2cnc3c(Nc4ccccc4)ncnc32)O1,–,·,–,–,92
Cc1cccc(NCc2ccc(O)c3ncccc23)c1,?,–,–,–,–
C[C@@H]1CN([C@H](C)CO)C(=O)c2cc(NC(=O)Nc3ccc(F)cc3)ccc2O[C@@H]1CN(C)C(=O)Nc1ccc(F)cc1,–,·,·,–,·
Cc1c(OC(C)C(=O)O)ccc2c3c(c(=O)oc12)CCCC3 (stereo not given),–,–,–,–,56
SMILES,LGR2 inh,LMP1 NFkB inh,TROY NFkB inh,EWS-Fli block,TWEAK Fn14 block
COc1ccc2c3c([nH]c2c1)[C@H](CO)N(C(=O)C1CCCCC1)CC31CCN(C)CC1,–,·,·,–,·
O=[N+]([O-])/C=C/c1cn(Cc2ccccc2)c2ccccc12,·,–,–,·,–
COc1ccc(S(=O)(=O)NNC(=O)C2Cc3c(ccc4ccccc34)O2)cc1 (stereo not given),·,44.5,–,·,–
Cn1c(=O)c(C(=O)c2ccccc2)nc2ccccc21,–,–,–,·,–
CN(C)c1ccc(/C=C2\SC(N3CCCCC3)=NC2=O)cc1,–,–,74,51,83
CO[C@@H]1CN(C)C(=O)c2cc(NC(=O)c3cccc(F)c3)ccc2OC[C@H](C)NC[C@@H]1C,–,·,·,–,·
